The record followed here is PubChem BioAssay.

Test [1] is described as follows: inhibitors of TNFa-induced NFkB p65 translocation, primary screen, imaging, HUVEC, MLSMR starter and 10KST1 sets (AID 438;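 active = inhibition above 20% together with a positive visual image hit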;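 note: compound added about 3h40 before a 20 min TNFalpha stimulation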;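 for inhibition: signal is the nuclear over cytoplasmic p65 intensity ratio per well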). The conditions noted are these: HUVEC TNFa-induced p65 nuclear translocation; cell count: measured here: nuclei count (cytotoxicity indicator), at 2.08 µM; inhibition: at 2 µM, stronger effect = higher value, 0% TNFa-plus-vehicle, 100% no-TNFa wells.
Test [2] can be described thus: reduction of polyQ htt aggregates in cells – imaging, exon1htt(103Q)mCFP cells, high-content imaging, primary screen (AID 483;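 active = visual image review flags a hit and inhibition of aggregation exceeds 20%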;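 note: compound exposure lasted 3 days before fixation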;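 for nuclei count: percent of the per-plate median nuclei count of sample wells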). The conditions noted are these: exon1htt(103Q)mCFP cell line, aggregate imaging, at 2 µM; inhibition of aggregation: stronger effect = higher value; nuclei count: measured here: cell count, toxicity.
A short description of test [3]: endothelial E-selectin expression blockers – imaging, HUVEC, immunofluorescence, MLSMR starter and 10KST1 sets, primary screen (AID 487;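 active = visually confirmed hit in the image check and inhibition above 20%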;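 for inhibition: signal is fraction of cell area covered by stained E-selectin grains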;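 for nuclei count: 100% = median nuclei count of all wells on the same plate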). The conditions noted are these: HUVEC TNFalpha-induced E-selectin immunofluorescence imaging, at 2 µM; inhibition: stronger effect = higher value; nuclei count: measured here: cell number, toxicity.
Test [4] addresses Voltage-gated potassium channel subunit beta-2 (Rattus norvegicus) (UniProt P62483). The test is described as follows: inhibitors of rat Kvbeta2 reductase activity – biochemical, NADPH fluorescence, primary screen (AID 622;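 active = fluorescence slope higher than the sample average by over 3 SD, cut at about -0.22 in these data, passing the limit was not always enough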;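 note: slope of raw intensity against log time taken from 70 to 1610 s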). The conditions noted are these: recombinant KvBeta, 4-cyanobenzaldehyde reduction, at 10 µM, stronger effect = higher value.
The target is the same in test [5]. Description: enhancers of rat Kvbeta2 NADPH turnover – biochemical, NADPH fluorescence, primary screen (AID 623;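 active = NADPH fluorescence slope more negative than the mean of all samples by about 3 SD, 99.7% confidence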;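 note: fluorescence intensity change per second fitted from 20 to 320 s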). The conditions noted are these: Recombinant KvBeta, NADPH fluorescence decrease slope, 10 min; at 10 µM; stronger effect = lower value.
The target of test [6] is Alpha-2C adrenergic receptor (Homo sapiens) (UniProt P18825). Description: compounds altering alpha2C-coupled GIRK flux – cell-based, HEK293 alpha2C/GIRK1/2, thallium flux, primary screen (AID 624).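 Note: slope of fluorescence ratio to pre-addition baseline per second over 15 to 24 s.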 The conditions noted are these: thallium flux BTC fluorescence, at 10 µM, actives lie on both sides.
Sequence of Alpha-2C adrenergic receptor (Homo sapiens) (P18825 whole entry, looked up): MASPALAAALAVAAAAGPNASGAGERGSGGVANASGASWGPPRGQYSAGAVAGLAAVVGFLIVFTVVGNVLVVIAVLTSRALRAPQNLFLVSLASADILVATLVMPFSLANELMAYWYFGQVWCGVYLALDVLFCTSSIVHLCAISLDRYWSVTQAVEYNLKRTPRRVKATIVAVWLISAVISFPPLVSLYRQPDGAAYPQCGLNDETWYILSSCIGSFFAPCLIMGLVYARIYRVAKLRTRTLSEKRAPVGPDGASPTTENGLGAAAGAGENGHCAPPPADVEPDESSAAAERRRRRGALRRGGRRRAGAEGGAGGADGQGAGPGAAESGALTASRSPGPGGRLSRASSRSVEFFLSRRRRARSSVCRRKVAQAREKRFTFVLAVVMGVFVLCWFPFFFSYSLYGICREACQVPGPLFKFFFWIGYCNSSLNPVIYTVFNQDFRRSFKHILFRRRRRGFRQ
The nature of test [7]: blockers of RIG-like receptor reporter activation – cell-based, Sendai virus stimulus, luciferase, 10K MLSCN set, TLR/RLR signaling modifier project, primary screen (AID 602276;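 active = inhibition at or above 50% at 10 µM; inactive = inhibition below 50%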;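 note: firefly luciferase from ISG56 promoter only with Renilla not read in this screen; 0% = Sendai virus plus DMSO and 100% = medium plus DMSO without virus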). The conditions noted are these: HEK293 RL24 IRF3 luciferase reporter, at 10 µM, stronger effect = higher value. (In general: In a reporter assay the amount or activity of a reporter protein is the signal.)
Test [8] in a line: TLR3 IRF3 reporter activation blockers – cell-based, poly I:C stimulus, luciferase, 10K MLSCN set, primary screen (AID 602277;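 active = inhibition of the reporter signal at or above 50%; inactive = inhibition below 50%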). The conditions noted are these: HEK293-TLR3 RL24 IRF3 luciferase reporter, at 10 µM, stronger effect = higher value.

Molecules are shown by their SMILES. Calls of active or inactive are those of the source.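 Rule for the calls, unless noted: active = fluorescence slope after compound addition differing from the mean of all screened samples at 99.7% confidence, in either direction; inactive = the rest.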

Sequence of Voltage-gated potassium channel subunit beta-2 (Rattus norvegicus) (P62483 whole entry, looked up): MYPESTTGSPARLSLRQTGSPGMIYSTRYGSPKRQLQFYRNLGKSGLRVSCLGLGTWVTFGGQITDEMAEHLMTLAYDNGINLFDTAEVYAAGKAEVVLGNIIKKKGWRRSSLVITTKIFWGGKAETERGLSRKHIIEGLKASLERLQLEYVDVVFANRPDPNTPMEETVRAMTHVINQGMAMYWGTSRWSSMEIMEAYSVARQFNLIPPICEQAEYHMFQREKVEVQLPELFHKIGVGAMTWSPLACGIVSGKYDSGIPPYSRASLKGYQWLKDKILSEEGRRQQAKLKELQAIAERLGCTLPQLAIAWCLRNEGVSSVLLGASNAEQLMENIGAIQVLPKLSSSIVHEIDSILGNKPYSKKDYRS

Consider `O=C(C1CCCCC1)N1CCC(c2nc3c(nnn3Cc3ccccc3Cl)c(=O)[nH]2)CC1`, for which, in test [1], the cell count stood at 372. Moreover, the inhibition in test [1] is -1.5% (inactive); in test [3], -144% (inactive); in test [7] it was 11.3% (inactive); in test [8], 26.2% (inactive). In test [2], the inhibition of aggregation was -5.2% (inactive). The nuclei count in test [2] stood at 110%; in test [3], 115%. Also, in test [4], the fluorescence slope was -0.359 (inactive). Further, the NADPH fluorescence slope in test [5] was -4.8e-05 (inactive). Further, the slope in test [6] was 0.00569 (inactive).
Regarding `CCOC(=O)c1sc(NC(=O)CSc2n[nH]c(-c3ccccc3)n2)c(C#N)c1C`, the cell count in test [1] came to 634. Besides, the inhibition was -4.4% (inactive) in test [1], 106% (active) in test [3], 7.86% (inactive) in test [7] and -25.2% (inactive) in test [8]. The inhibition of aggregation in test [2] was -7.1% (inactive). Further, the nuclei count in test [2] turned out to be 94%; in test [3], 122%. Besides, the fluorescence slope in test [4] is -0.393 (inactive). Further, the NADPH fluorescence slope in test [5] was 2.8e-05 (inactive). In test [6], the slope was 0.00567 (inactive).
Turning to `COc1ccc(Cl)cc1NC(=O)CCN1CCN(c2ccccc2C)CC1`, the cell count in test [1] came to 285. In addition, the inhibition was 21.9% (inactive) in test [1], -35.4% (inactive) in test [3], 10% (inactive) in test [7] and 5.86% (inactive) in test [8]. For the same compound, in test [2], the inhibition of aggregation was -3.9% (inactive). Further, the nuclei count in test [2] is 101%; in test [3], 112%. The fluorescence slope in test [4] is -0.308 (inactive). Besides, the NADPH fluorescence slope in test [5] is -6.5e-05 (inactive). Moreover, in test [6], the slope was 0.00554 (inactive).
Take `O=C(CSc1ncnc2c1cnn2Cc1ccccc1)Nc1ccc2c(c1)OCCO2`: the cell count in test [1] is 308. In addition, the inhibition in test [1] is 0.9% (inactive); in test [3] it was 11.1% (inactive); in test [7], 6.25% (inactive); in test [8], 17.7% (inactive). In addition, the inhibition of aggregation in test [2] was 27.1% (inactive). Further, the nuclei count in test [2] came out at 94.9%; in test [3] it was 94.2%. Also, the fluorescence slope in test [4] was -0.36 (inactive). Also, the NADPH fluorescence slope in test [5] is -0.00015 (inactive). Further, in test [6], the slope is 0.00683 (inactive).
Regarding `COc1ccc(-c2[nH]nc3c2C(c2ccncc2)C(C#N)=C(N)O3)cc1` (centres undefined), the cell count in test [1] amounted to 441. For the same compound, the inhibition in test [1] is 6% (inactive); in test [3], -6.7% (inactive); in test [7], 6.11% (inactive); in test [8], 99% (active). Further, the inhibition of aggregation in test [2] was 2.5% (inactive). In addition, the nuclei count in test [2] is 113%; in test [3], 100%. For the same compound, in test [4], the fluorescence slope is -0.31 (inactive). For the same compound, the NADPH fluorescence slope in test [5] was -4.4e-05 (inactive). For the same compound, in test [6], the slope was 0.00483 (inactive).
With `CC(=O)OC1CSc2nc3ccccc3n2C1` (centres undefined), the cell count in test [1] was determined as 393. Further, the inhibition in test [1] is -9.6% (inactive); in test [3], 25.1% (inactive); in test [7], 7.55% (inactive); in test [8] it was 13% (inactive). Also, the inhibition of aggregation in test [2] is 6.2% (inactive). Also, the nuclei count in test [2] amounted to 99.9%; in test [3] it was 118%. The fluorescence slope in test [4] is -0.302 (inactive). Further, the NADPH fluorescence slope in test [5] was -5.5e-05 (inactive). In addition, the slope in test [6] was 0.00459 (inactive).
Consider `COc1ccc(C2CC(c3ccc(Cl)cc3Cl)n3nc(N)nc3N2)cc1` (centres undefined), for which the cell count in test [1] is 461. Besides, the inhibition in test [1] is -1.8% (inactive); in test [3], -1.4% (inactive); in test [7], 9.25% (inactive); in test [8], 25.2% (inactive). The inhibition of aggregation in test [2] was -8.9% (inactive). Further, the figures for the nuclei count in test [2] and in test [3] were 66.5% and 101%, respectively. Besides, the fluorescence slope in test [4] is -0.592 (inactive). The NADPH fluorescence slope in test [5] is -5.5e-05 (inactive). The slope in test [6] was 0.00726 (inactive).
Turning to `COc1ccc(OC)c2[nH]c(=O)c(CCNC(=O)C(C)C)cc12`, the cell count in test [1] came out at 629. The inhibition in test [1] is -21.1% (inactive); in test [3], -27.3% (inactive); in test [7], -3.11% (inactive); in test [8], 9.79% (inactive). Besides, the inhibition of aggregation in test [2] was 7.9% (inactive). Further, the nuclei count in test [2] was 79.4%; in test [3] it was 112%. Also, the fluorescence slope in test [4] is -0.56 (inactive). Moreover, in test [5], the NADPH fluorescence slope was -1.8e-05 (inactive). The slope in test [6] was 0.00598 (inactive).
With `Cc1oc(-c2ccccc2F)nc1CS(=O)(=O)CC(=O)NCCCN1CCc2ccccc2C1`, in test [1], the cell count amounted to 649. The inhibition was 11% (inactive) in test [1], 27.9% (inactive) in test [3], 10.5% (inactive) in test [7] and 18.8% (inactive) in test [8]. Further, the inhibition of aggregation in test [2] was 16.1% (inactive). Besides, the nuclei count came to 68.5% in test [2] and 108% in test [3]. In addition, in test [4], the fluorescence slope is -0.508 (inactive). Moreover, the NADPH fluorescence slope in test [5] is -5.3e-07 (inactive). The slope in test [6] was 0.00532 (inactive).

Broadly, the inhibition is the drop in the measured response relative to a control, in per cent.
